The text below walks through data of ChEMBL document CHEMBL2218924, “A broad activity screen in support of a chemogenomic map for kinase signalling research and drug discovery” (Biochem J, 2013).

For experiment [1], the target named is T1, Ephrin type-A receptor 3 (Homo sapiens) (UniProt P29320).
T1 sequence (whole entry): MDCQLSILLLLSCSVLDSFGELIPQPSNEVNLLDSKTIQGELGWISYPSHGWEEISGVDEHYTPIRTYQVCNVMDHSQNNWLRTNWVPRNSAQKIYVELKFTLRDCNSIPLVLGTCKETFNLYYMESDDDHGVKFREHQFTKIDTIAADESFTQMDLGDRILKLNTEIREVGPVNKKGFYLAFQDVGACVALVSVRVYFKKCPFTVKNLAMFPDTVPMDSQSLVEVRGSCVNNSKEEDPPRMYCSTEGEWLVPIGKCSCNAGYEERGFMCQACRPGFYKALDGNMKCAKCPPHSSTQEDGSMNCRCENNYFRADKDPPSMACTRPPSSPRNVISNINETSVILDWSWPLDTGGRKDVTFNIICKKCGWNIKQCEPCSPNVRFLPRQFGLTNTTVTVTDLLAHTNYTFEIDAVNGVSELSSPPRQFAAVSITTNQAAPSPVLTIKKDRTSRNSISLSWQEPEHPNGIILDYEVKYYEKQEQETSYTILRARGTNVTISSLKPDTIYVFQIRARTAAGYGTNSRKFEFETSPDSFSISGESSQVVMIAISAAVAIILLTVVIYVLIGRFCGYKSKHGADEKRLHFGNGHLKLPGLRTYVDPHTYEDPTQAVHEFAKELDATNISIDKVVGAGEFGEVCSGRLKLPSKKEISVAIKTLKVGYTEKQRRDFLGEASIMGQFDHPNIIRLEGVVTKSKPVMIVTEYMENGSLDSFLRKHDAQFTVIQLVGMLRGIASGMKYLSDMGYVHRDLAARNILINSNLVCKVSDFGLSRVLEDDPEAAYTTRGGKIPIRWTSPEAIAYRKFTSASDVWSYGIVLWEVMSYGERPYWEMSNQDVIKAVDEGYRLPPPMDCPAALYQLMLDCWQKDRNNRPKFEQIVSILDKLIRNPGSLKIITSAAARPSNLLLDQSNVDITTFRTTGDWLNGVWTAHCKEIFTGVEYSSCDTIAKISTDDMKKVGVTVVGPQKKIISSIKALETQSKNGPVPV
Particulars: at 10 µM.

Experiment [2] addresses Ephrin type-A receptor 4 (Homo sapiens) (UniProt P54764). Conditions: at 1 µM.
The target is the same in experiment [3]. Conditions: at 10 µM.
In experiment [4] the target is Ephrin type-A receptor 5 (Homo sapiens) (UniProt P54756). Conditions: at 1 µM.
Experiment [5] shares this target. Conditions: at 10 µM.
For experiment [6], the target named is Ephrin type-A receptor 7 (Homo sapiens) (UniProt Q15375). Particulars: at 1 µM.
The target is the same in experiment [7]. Conditions: at 10 µM.
Experiment [8] deals with T2, Ephrin type-A receptor 8 (Homo sapiens) (UniProt P29322).
T2 sequence (whole entry): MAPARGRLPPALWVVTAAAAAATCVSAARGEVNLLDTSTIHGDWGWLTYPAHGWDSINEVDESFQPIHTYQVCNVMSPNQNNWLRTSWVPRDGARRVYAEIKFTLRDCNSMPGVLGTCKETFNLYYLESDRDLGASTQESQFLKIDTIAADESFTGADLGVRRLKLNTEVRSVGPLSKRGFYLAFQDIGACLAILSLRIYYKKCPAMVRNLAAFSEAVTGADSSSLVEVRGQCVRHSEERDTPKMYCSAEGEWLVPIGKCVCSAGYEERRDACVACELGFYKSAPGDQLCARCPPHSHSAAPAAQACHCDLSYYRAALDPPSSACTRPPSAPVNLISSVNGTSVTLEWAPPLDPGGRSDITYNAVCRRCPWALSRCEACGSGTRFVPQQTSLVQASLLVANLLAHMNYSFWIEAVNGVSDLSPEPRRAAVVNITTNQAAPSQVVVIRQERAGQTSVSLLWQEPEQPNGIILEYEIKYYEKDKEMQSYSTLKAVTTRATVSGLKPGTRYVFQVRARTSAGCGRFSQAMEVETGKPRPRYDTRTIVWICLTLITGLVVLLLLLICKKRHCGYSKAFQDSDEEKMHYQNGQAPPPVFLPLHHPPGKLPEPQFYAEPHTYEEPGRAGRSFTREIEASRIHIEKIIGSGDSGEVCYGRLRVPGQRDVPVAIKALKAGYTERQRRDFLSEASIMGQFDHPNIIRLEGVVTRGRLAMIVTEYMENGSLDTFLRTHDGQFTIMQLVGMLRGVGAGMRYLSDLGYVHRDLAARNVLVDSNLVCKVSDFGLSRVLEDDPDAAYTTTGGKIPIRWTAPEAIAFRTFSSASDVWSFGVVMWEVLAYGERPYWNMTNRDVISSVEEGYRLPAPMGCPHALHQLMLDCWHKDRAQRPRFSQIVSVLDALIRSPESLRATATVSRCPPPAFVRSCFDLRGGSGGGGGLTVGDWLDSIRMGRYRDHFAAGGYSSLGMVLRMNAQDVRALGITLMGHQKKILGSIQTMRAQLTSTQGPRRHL
Conditions: at 1 µM.

Experiment [9] has as its target T2, Ephrin type-A receptor 8 (Homo sapiens). Particulars: at 10 µM.
The target of experiment [10] is T3, Ephrin type-B receptor 1 (Homo sapiens) (UniProt P54762).
T3 sequence (whole entry): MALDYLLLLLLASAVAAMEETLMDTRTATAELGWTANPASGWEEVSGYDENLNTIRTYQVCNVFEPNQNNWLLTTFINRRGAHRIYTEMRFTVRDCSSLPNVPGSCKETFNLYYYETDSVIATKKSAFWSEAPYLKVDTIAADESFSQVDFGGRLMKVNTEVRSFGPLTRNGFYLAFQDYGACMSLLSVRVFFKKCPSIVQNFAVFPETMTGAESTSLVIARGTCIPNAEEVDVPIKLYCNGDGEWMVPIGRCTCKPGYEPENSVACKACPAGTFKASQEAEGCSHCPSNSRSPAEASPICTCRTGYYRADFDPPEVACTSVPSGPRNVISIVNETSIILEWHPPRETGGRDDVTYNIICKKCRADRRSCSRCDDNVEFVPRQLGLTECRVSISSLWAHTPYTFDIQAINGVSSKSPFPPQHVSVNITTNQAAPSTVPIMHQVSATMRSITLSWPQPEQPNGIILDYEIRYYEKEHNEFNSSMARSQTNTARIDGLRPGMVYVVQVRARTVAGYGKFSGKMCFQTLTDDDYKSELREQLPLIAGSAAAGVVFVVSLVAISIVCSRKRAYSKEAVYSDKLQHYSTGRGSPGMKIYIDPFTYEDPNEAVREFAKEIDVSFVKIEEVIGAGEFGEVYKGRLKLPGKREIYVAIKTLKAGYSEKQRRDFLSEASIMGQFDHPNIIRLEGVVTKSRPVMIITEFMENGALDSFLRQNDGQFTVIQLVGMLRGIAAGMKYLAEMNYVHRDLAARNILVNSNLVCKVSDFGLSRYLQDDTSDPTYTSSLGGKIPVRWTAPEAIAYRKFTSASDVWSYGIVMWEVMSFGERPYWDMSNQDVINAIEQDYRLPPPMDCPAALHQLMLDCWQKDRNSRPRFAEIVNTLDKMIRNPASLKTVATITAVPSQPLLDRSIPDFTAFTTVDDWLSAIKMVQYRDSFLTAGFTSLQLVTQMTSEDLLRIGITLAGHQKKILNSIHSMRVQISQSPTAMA
Particulars: at 1 µM.

Sequence of Ephrin type-A receptor 7 (Homo sapiens) (Q15375 28-998 limits assumed): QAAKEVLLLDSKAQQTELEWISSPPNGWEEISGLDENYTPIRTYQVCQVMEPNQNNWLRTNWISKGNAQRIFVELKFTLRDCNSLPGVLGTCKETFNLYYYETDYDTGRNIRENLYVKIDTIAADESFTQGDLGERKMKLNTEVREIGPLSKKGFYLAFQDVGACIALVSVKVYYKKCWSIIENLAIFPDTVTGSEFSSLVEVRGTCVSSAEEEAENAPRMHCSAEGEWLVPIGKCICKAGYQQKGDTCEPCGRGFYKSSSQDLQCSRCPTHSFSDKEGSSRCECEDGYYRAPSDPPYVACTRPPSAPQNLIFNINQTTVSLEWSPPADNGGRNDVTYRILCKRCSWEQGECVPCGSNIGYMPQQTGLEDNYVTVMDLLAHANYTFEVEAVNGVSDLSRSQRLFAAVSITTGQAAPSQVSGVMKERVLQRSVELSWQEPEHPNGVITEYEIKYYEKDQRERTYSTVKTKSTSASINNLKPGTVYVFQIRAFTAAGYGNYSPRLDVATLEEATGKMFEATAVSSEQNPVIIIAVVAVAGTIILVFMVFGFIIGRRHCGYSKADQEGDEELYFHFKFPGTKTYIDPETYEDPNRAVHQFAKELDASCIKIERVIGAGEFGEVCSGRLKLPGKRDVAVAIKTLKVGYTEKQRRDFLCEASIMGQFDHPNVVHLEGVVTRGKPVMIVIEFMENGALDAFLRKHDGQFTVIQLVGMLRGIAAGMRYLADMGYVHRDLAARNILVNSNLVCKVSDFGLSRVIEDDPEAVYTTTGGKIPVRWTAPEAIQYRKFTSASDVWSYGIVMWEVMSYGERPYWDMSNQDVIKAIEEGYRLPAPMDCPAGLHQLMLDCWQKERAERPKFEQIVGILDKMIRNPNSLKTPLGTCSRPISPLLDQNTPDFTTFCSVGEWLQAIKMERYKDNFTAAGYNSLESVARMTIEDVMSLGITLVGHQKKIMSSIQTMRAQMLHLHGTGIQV
Sequence of Ephrin type-A receptor 4 (Homo sapiens) (P54764 whole entry): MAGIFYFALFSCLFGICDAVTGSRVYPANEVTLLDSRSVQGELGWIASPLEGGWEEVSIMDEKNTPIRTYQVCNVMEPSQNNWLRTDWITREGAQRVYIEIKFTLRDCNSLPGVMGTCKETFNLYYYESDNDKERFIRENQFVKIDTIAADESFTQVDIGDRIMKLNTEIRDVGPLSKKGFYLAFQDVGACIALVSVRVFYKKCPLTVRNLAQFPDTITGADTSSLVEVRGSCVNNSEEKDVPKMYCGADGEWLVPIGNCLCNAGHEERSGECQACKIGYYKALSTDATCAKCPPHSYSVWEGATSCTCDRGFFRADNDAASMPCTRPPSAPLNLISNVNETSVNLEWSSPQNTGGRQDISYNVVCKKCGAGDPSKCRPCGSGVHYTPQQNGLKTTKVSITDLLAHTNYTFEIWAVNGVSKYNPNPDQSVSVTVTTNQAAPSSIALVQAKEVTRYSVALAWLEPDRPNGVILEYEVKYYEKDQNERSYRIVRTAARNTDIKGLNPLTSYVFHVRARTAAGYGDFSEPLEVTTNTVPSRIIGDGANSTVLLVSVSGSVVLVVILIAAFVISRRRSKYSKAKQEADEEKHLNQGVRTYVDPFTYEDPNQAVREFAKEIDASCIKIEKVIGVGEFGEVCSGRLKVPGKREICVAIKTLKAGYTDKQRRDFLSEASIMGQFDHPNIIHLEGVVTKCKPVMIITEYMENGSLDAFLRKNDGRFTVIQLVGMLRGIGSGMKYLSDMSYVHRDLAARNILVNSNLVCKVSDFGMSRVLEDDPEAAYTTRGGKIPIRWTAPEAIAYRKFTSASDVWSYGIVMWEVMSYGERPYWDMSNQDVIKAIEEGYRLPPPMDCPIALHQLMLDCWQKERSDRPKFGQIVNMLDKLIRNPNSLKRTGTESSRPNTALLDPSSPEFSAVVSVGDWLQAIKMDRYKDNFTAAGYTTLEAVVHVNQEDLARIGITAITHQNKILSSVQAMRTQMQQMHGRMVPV
Sequence of Ephrin type-A receptor 5 (Homo sapiens) (P54756 whole entry): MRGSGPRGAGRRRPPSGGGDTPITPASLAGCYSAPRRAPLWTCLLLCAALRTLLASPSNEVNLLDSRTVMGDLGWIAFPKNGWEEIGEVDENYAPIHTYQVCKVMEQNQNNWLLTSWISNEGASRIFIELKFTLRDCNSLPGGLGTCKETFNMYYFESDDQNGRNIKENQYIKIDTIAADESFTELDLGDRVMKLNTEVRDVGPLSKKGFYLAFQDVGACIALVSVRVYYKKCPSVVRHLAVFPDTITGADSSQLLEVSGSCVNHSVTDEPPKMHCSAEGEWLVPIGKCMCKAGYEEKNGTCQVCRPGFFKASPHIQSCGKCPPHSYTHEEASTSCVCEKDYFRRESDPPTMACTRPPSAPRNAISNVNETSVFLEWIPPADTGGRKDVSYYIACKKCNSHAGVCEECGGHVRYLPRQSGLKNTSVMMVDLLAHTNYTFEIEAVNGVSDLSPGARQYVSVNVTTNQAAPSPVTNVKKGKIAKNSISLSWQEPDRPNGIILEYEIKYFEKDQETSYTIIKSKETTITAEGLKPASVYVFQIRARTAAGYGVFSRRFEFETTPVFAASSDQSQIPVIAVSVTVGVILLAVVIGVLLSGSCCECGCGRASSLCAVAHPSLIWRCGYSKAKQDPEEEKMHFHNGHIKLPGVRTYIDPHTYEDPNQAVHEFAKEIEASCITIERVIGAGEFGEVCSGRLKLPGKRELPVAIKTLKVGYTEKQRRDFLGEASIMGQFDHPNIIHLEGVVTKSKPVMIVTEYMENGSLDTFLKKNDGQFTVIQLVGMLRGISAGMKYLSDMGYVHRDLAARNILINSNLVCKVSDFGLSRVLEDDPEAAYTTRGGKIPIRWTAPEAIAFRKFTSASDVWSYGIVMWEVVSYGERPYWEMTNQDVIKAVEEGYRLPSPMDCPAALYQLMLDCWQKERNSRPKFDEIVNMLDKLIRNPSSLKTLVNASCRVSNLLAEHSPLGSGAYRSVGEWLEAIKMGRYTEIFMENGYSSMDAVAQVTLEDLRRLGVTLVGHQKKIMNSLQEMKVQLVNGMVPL

For orientation: residual activity means the signal under treatment as a percentage of the control signal. As for `O=C(Nc1cccc(Nc2cc(Nc3cccc(C(F)(F)F)c3)ncn2)c1)C1CC1`, the residual activity was determined as 114% in [1]; 113% in experiment [2]; 103% in experiment [3]; 98% in experiment [4]; 87% in experiment [5]; 95% in experiment [6]. Besides, the residual activity worked out at 86% in [7], 98% in [8], 90% in experiment [9] and 98% in [10].
